Results as given in paper PMC7862700, “An all-to-all approach to the identification of sequence-specific readers for epigenetic DNA modifications on cytosine”.

Columns and labels:
Assay in all cases: DAPPL (digital affinity profiling via proximity ligation, sequencing); 10 mM Tris-HCl pH 7.5, 50 mM NaCl, 1 mM DTT, 4% glycerol, room temperature, 30 min; GST-TFs on glutathione beads, 16-mer random dsDNA library, 0.1% formaldehyde crosslink after washing; high values mean tight binding
Details in all cases: protein: recombinant; tags: N-terminal GST; dsDNA, one strand shown
ERF = target: T1, ERF (Homo sapiens, UniProt P50548 1-548)
T1 sequence: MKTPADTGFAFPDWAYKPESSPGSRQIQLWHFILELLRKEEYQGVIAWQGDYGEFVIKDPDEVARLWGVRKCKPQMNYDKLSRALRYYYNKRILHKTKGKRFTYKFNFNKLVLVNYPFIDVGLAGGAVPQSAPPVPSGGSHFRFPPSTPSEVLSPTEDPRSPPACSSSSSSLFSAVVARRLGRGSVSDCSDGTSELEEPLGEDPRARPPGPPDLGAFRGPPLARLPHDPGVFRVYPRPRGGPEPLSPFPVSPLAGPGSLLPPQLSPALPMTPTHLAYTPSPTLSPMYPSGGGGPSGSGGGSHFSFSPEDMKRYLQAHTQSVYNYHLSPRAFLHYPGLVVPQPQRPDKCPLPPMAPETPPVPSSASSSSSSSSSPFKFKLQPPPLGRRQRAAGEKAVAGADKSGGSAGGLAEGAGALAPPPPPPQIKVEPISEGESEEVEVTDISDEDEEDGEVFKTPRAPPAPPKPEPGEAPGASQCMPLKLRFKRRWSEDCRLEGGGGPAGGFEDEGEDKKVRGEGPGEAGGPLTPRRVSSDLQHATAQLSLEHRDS
Summary of the method: (§1)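 Pools of DNA-barcoded human transcription factors, expressed in yeast as GST fusions on glutathione beads and combined with a tag-only sample, were incubated with 200 nmole of a 16-mer random double-stranded DNA library. Incubation took 30 min at room temperature in Tris/NaCl/DTT/glycerol buffer and was followed by washing, 0.1% formaldehyde crosslinking, proximity ligation (BsaI/T4 ligase, 1 h, 37 °C), PCR amplification and sequencing on an Illumina NextSeq500. Binding signal is the ratio of a hexamer's read frequency for a factor to its frequency for the tag-only sample.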

ETV3L = target: T2, ETV3L (Homo sapiens, UniProt Q6ZN32 1-361)
T2 sequence: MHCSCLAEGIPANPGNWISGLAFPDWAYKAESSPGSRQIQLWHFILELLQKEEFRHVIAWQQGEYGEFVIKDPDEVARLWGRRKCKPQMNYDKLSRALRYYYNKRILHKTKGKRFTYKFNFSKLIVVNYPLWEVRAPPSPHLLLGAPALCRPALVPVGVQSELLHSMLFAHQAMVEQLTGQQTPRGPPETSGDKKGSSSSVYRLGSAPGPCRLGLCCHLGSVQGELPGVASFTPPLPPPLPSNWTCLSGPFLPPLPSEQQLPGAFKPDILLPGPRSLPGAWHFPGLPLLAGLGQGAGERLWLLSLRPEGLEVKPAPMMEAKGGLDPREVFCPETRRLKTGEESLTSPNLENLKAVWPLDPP
Summary of the method: as §1

ETS2 = target: T3, ETS2 (Homo sapiens, UniProt P15036 1-469)
T3 sequence: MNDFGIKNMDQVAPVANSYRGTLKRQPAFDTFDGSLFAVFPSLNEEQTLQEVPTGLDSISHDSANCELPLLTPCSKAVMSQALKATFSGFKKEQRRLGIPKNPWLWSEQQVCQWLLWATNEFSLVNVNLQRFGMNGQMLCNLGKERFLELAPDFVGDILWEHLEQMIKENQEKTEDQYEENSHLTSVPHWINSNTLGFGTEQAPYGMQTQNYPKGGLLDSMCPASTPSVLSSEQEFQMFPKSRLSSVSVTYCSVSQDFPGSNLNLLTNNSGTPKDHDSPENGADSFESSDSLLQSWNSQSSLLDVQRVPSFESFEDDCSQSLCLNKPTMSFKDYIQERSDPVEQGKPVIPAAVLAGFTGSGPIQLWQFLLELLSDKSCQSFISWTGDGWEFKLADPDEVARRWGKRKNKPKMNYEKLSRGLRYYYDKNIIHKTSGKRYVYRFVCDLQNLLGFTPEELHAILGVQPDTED
Summary of the method: as §1

SPDEF = target: T4, SPDEF (Homo sapiens, UniProt O95238 1-335)
T4 sequence: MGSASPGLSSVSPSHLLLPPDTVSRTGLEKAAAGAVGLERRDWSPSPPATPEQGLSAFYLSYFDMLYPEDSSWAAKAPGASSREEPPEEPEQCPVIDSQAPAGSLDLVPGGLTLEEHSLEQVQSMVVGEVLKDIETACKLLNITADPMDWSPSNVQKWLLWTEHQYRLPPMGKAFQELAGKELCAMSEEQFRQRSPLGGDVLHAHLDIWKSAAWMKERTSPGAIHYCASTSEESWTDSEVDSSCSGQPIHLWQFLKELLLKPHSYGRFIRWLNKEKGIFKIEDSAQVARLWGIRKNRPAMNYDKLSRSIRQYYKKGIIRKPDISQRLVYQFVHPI
Summary of the method: as §1

ETV7 = target: T5, ETV7 (Homo sapiens, UniProt Q9Y603 1-341)
T5 sequence: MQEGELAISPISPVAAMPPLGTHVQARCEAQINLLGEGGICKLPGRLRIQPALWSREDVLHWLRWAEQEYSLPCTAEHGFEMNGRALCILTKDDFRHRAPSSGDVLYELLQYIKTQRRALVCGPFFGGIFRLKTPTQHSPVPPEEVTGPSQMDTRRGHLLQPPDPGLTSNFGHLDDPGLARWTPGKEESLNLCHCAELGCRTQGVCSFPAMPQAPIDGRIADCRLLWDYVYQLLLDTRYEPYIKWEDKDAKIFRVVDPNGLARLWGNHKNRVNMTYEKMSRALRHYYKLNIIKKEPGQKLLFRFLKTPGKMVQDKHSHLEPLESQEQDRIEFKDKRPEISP
Summary of the method: as §1

ELF5 = target: T6, ELF5 (Homo sapiens, UniProt Q9UKW6-2 1-255)
T6 sequence: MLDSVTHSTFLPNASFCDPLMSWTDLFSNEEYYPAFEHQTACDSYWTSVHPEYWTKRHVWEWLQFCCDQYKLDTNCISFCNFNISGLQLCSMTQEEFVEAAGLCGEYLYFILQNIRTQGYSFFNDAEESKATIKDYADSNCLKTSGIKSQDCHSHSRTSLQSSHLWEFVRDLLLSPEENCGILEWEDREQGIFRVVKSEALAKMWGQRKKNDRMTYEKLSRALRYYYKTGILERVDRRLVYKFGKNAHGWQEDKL
Summary of the method: as §1

ETV3 = target: T7, ETV3 (Homo sapiens, UniProt P41162-2 1-143)
T7 sequence: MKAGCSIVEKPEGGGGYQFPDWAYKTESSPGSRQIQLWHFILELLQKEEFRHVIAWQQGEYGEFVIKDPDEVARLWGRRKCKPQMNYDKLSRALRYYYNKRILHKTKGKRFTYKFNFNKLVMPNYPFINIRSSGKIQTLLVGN
Summary of the method: as §1

ETV6 = ETV6 (Homo sapiens, UniProt P41212 1-452)
Chain of ETV6 (P41212 whole entry): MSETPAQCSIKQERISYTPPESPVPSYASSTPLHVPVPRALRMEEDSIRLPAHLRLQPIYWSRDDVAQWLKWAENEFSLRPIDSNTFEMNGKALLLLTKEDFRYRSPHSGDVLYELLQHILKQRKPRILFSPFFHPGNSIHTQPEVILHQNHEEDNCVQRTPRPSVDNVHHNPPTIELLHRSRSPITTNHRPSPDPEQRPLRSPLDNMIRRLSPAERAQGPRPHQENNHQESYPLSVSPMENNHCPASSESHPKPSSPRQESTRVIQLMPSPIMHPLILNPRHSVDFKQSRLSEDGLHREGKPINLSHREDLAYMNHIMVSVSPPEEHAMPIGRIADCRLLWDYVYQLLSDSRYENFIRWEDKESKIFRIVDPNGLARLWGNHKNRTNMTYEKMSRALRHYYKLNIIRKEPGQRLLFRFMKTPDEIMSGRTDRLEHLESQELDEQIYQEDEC
Summary of the method: as §1

Sequence	binding signal (ERF)	binding signal (ETV3L)	binding signal (ETS2)	binding signal (SPDEF)	binding signal (ETV7)	binding signal (ELF5)	binding signal (ETV3)	binding signal (ETV6)
TCCTTC	1.95 fold enrichment (6-mer frequency, TF over GST control)	1.9 fold enrichment (6-mer frequency, TF over GST control)	2.09 fold enrichment (6-mer frequency, TF over GST control)	2.21 fold enrichment (6-mer frequency, TF over GST control)	1.92 fold enrichment (6-mer frequency, TF over GST control)	3.06 fold enrichment (6-mer frequency, TF over GST control)	2.21 fold enrichment (6-mer frequency, TF over GST control)	2.31 fold enrichment (6-mer frequency, TF over GST control)
AGCAAT	1.1 fold enrichment (6-mer frequency, TF over GST control)	1.03 fold enrichment (6-mer frequency, TF over GST control)	1.1 fold enrichment (6-mer frequency, TF over GST control)	1.04 fold enrichment (6-mer frequency, TF over GST control)	1.25 fold enrichment (6-mer frequency, TF over GST control)	1.08 fold enrichment (6-mer frequency, TF over GST control)	1.18 fold enrichment (6-mer frequency, TF over GST control)	1.14 fold enrichment (6-mer frequency, TF over GST control)
TACGAT	1.07 fold enrichment (6-mer frequency, TF over GST control)	1.13 fold enrichment (6-mer frequency, TF over GST control)	1.15 fold enrichment (6-mer frequency, TF over GST control)	1.11 fold enrichment (6-mer frequency, TF over GST control)	1.07 fold enrichment (6-mer frequency, TF over GST control)	1.03 fold enrichment (6-mer frequency, TF over GST control)	1 fold enrichment (6-mer frequency, TF over GST control)	1.03 fold enrichment (6-mer frequency, TF over GST control)
AGCTCT	1.16 fold enrichment (6-mer frequency, TF over GST control)	1.34 fold enrichment (6-mer frequency, TF over GST control)	1.16 fold enrichment (6-mer frequency, TF over GST control)	1.03 fold enrichment (6-mer frequency, TF over GST control)	1.17 fold enrichment (6-mer frequency, TF over GST control)	1.12 fold enrichment (6-mer frequency, TF over GST control)	1.21 fold enrichment (6-mer frequency, TF over GST control)	1.17 fold enrichment (6-mer frequency, TF over GST control)
TCAAAC	1.18 fold enrichment (6-mer frequency, TF over GST control)	1.09 fold enrichment (6-mer frequency, TF over GST control)	1.19 fold enrichment (6-mer frequency, TF over GST control)	1.15 fold enrichment (6-mer frequency, TF over GST control)	1.11 fold enrichment (6-mer frequency, TF over GST control)	1.12 fold enrichment (6-mer frequency, TF over GST control)	1.21 fold enrichment (6-mer frequency, TF over GST control)	1.19 fold enrichment (6-mer frequency, TF over GST control)
CCCCTC	1.43 fold enrichment (6-mer frequency, TF over GST control)	1.4 fold enrichment (6-mer frequency, TF over GST control)	1.33 fold enrichment (6-mer frequency, TF over GST control)	1.33 fold enrichment (6-mer frequency, TF over GST control)	1.24 fold enrichment (6-mer frequency, TF over GST control)	1.24 fold enrichment (6-mer frequency, TF over GST control)	1.28 fold enrichment (6-mer frequency, TF over GST control)	1.28 fold enrichment (6-mer frequency, TF over GST control)
CCCGCA	1.24 fold enrichment (6-mer frequency, TF over GST control)	1.22 fold enrichment (6-mer frequency, TF over GST control)	1.18 fold enrichment (6-mer frequency, TF over GST control)	1.27 fold enrichment (6-mer frequency, TF over GST control)	1.31 fold enrichment (6-mer frequency, TF over GST control)	1.27 fold enrichment (6-mer frequency, TF over GST control)	1.2 fold enrichment (6-mer frequency, TF over GST control)	1.25 fold enrichment (6-mer frequency, TF over GST control)
CTTCGC	1.61 fold enrichment (6-mer frequency, TF over GST control)	1.45 fold enrichment (6-mer frequency, TF over GST control)	1.42 fold enrichment (6-mer frequency, TF over GST control)	1.54 fold enrichment (6-mer frequency, TF over GST control)	1.38 fold enrichment (6-mer frequency, TF over GST control)	1.34 fold enrichment (6-mer frequency, TF over GST control)	1.43 fold enrichment (6-mer frequency, TF over GST control)	1.34 fold enrichment (6-mer frequency, TF over GST control)
